Holding throughout (type): functional
Test [1] relates to Plasmodium falciparum. The experiment in a line: GSK_TCMDC: Inhibition of Plasmodium falciparum 3D7 in whole red blood cells, using parasite LDH activity as an index of growth. Test compounds present at 2uM.
The subject of test [2] is Plasmodium falciparum. The experiment in a line: GSK_TCMDC: Inhibition of Plasmodium falciparum Dd2 in whole red blood cells, using parasite LDH activity as an index of growth. Test compounds present at 2uM.
Test [3] relates to HepG2. The experiment in a line: GSK_TCMDC: Percent inhibition of human HepG2 cell line. Test compounds present at 10uM.

For orientation: Inhibition means the drop in the measured response relative to a control, in per cent.

`O=C(/C=C/c1ccc(Cl)c(Cl)c1)N1CCC(CCN2CCC(c3nc4cc(O)ccc4[nH]3)CC2)CC1`: the values for the Inhibition in test [1], in test [2] and in test [3] were 100%, 60% and 42%, respectively.
Take `O=C(NCc1cccc2ccccc12)[C@@H]1CCCN1C(=O)c1ccc(O)c(-c2ccc(Cl)c(Cl)c2)c1`: the Inhibition was 98% in test [1], 71% in test [2] and 0% in test [3].
For the compound `CCCc1cc(Cc2cnc(N)nc2N)cc(CCC)c1O.Cl`, the Inhibition in test [1] is given as 96%; in test [2] it was 5%; in test [3] it was 64%.
The matching figures for `c1ccc(-c2n[nH]cc2Nc2ccnc3ccccc23)nc1`: 100%, 98% and 36%.
`CCc1cc(Br)c2c(c1)C(NCCCNc1cc(=O)c3ccccc3[nH]1)CCN2` (stereo unspecified): the values for the Inhibition in test [1], in test [2] and in test [3] were 94%, 20% and 13%, respectively.
On the same counts, the results for `COc1ccc(C(=O)CCC(=O)N(CCC2CCCN2C)Cc2ccc(-c3ccc(CNCCc4ccc(S(C)(=O)=O)cc4)cn3)cc2)cc1F.O=C(O)C(F)(F)F` (stereo unspecified) are 93%, 45% and 13%.
`Cc1ncccc1C(=O)Nc1cccc(-c2cccc(-c3nc4cccc(C)c4[nH]3)c2)c1`: the values for the Inhibition in test [1], in test [2] and in test [3] were 93%, 69% and 6%, respectively.
The matching figures for `CCCCCCCC1CC(CC(=O)Nc2ccnc3ccc(OC)cc23)CN1` (stereo unspecified): 90%, 58% and 22%.
On the same counts, the results for `COC(=O)c1ccc2c(-c3nc4ccc(OC)cc4[nH]3)c[nH]c2c1` are 95%, 31% and 0%.
On the same counts, the results for `CN(C)CCNCc1nc(-c2ccc3c(Nc4ccc(Cl)cc4F)ccnc3c2)cs1` are 100%, 100% and 0%.
With `COc1cc2nc(NCc3cccc(CNC(=O)c4ccc(-c5ccc(C(C)=O)cc5)cc4)c3)nc(N)c2cc1OC.O=C(O)C(F)(F)F`, the figures for the Inhibition in test [1], in test [2] and in test [3] were 100%, 72% and 32%, respectively.
In the case of `COc1ccc(C(=O)CCC(=O)N(Cc2ccc(-c3ccc(CNCc4cccnc4)cn3)cc2)C2CCN(Cc3ccccc3)CC2)cc1F.O=C(O)C(F)(F)F`, the results for the Inhibition in test [1], in test [2] and in test [3] were 94%, 26% and 30%, respectively.
On the same counts, the results for `CC(=O)Nc1nc(C(=O)Nc2cccc(-c3cccc(-c4nc5cccc(C)c5[nH]4)c3)c2)cs1` are 100%, 94% and 28%.
The matching figures for `CS(=O)(=O)c1ccc(CCNCc2ccc(-c3ccc(CN(C(=O)c4ccco4)C4CCN(Cc5ccccc5)CC4)cc3)nc2)cc1.O=C(O)C(F)(F)F`: 85%, 38% and 13%.
The matching figures for `CN(Cc1cccc(C#N)c1)C1CCN(c2cc(NC(=O)c3cccc(F)c3)ccn2)CC1.O=C(O)C(F)(F)F`: 98%, 15% and 0%.
Take `COc1ccc(-c2ccc(NC(=O)c3ccccc3)cc2)cc1CN1CCCN(C)CC1.O=C(O)C(F)(F)F`: the Inhibition in test [1] amounted to 92%; in test [2], 17%; in test [3], 24%.
The matching figures for `CCc1cn(C)c2c(N3CCCC3=O)cc(C(=O)N[C@@H](Cc3ccccc3)[C@H](O)CNCc3cccc(OC)c3)cc12`: 96%, 97% and 7%.
The matching figures for `Cl.c1ccc(-c2cc(NCCCCNc3cc(-c4ccccc4)nc4ccccc34)c3ccccc3n2)cc1`: 100%, 97% and 70%.
On the same counts, the results for `FC(F)(F)c1ccc2[nH]c(-c3ccc(-c4cccc(CNCC5CCCO5)c4)cc3)nc2c1.O=C(O)C(F)(F)F` (stereo unspecified) are 100%, 100% and 36%.
For `Fc1cccc2sc(Nc3nc(-c4ccccn4)cs3)nc12`, the values for the Inhibition in test [1], in test [2] and in test [3] were 95%, 97% and 30%, respectively.
On the same counts, the results for `O=C(Nc1ccc([N+](=O)[O-])cc1O)Nc1ccccc1Oc1ccccc1` are 92%, 1% and 45%.
For the compound `COc1ccc(CNCc2cccc(-c3cccc(-c4nc5cc(C(F)(F)F)ccc5[nH]4)c3)c2)cc1.O=C(O)C(F)(F)F`, the values for the Inhibition in test [1], in test [2] and in test [3] were 100%, 91% and 40%, respectively.
On the same counts, the results for `CCCN(CCC)CCCOc1ccc(C(=O)c2c(-c3ccc(OCCCN(CCC)CCC)cc3)oc3ccc(Cl)cc23)cc1.Cl` are 96%, 95% and 100%.
Consider `CCc1nc2nc(C)cc(Nc3cc(C)cc(C)c3)n2n1`, for which the Inhibition in test [1] was found to be 96%; in test [2], 96%; in test [3] it was 21%.
As for `Cc1ccc(CN2CCCN(Cc3cccc(NC(=O)c4cc5ccccc5s4)c3)CC2)cc1C.O=C(O)C(F)(F)F`, the values for the Inhibition in test [1], in test [2] and in test [3] were 92%, 33% and 44%, respectively.
On to `Cc1cccc2nc(-c3ccc(-c4ccc(CNC(C)C)cc4)cc3)[nH]c12.O=C(O)C(F)(F)F`, for which the Inhibition is on record as 99% in test [1], 62% in test [2] and 12% in test [3].
On the same counts, the results for `CCC(CC)C(CC(=O)NC(C)(C)CCc1ccccc1OC)Nc1ccc(C#N)c2ccccc12` (stereo unspecified) are 93%, 91% and 9%.

These data come from ChEMBL document CHEMBL1157539, “Thousands of chemical starting points for antimalarial lead identification” (Nature, 2010).
